Bioassay records deposited in PubChem BioAssay by The Scripps Research Institute Molecular Screening Center.
An excerpt weighted towards active compounds, which were near 4.1% of everything screened.
DAX1 inh-1 – inhibitors of human orphan nuclear receptor DAX1 (NR0B1); P51843; HEK293 Gal4-DAX1 luciferase reporter, luminescence; inhibition, % at 6.75 µM; 340,000 tested, 0.99% active;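 active = inhibition above the mean over all tested compounds plus 3 SD, cut at about 4.2% in these data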;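 also: inhibition shows as a rise in luminescence from relieved DAX1 repression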
Target sequence (P51843 207-470 limits assumed): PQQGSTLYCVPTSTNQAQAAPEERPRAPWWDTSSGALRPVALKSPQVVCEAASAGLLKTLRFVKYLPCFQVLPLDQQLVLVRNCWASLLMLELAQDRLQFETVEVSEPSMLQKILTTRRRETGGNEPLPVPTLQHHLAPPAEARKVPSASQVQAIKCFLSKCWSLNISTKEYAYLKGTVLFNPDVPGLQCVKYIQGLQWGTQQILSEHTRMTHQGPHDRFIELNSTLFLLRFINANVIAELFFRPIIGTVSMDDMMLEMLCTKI
hcDAF12 agonist – H. contortus DAF-12 activation, primary screen; HEK293 hcDAF-12 lit1-tk-luc reporter, luminescence; 0% DMSO, 100% Δ7-dafachronic acid; activation, % at 6.8 µM; 370,000 tested, 1.4% active; AID 652067;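 active = activation above the mean of all tested compounds plus 3 SD, cut at about 5.5% in these data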
hgDAF-12 ag – hgDAF-12 agonism, primary luciferase screen; 370,000 tested, 1.8% active; AID 687014; HEK293 GAL4-hgDAF12 UAS-luciferase reporter, agonist luminescence; normalized to butyrate control; activation, % at 6.8 µM;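 active = activation above a cutoff set at the mean of all screened compounds plus 3 SD, cut at about 10% in these data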
ssDAF-12 act – S. stercoralis DAF-12 activation, primary screen | activation, % at 6.8 µM | HEK293 ssDAF-12/GRIP1 lit1-tk-luc reporter, luminescence; % of 3 µM dafachronic acid response | 370,000 tested, 1% active;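 active = activation above the mean over all tested compounds plus 3 SD, cut at about 0.9% in these data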
DAX1 inh-2 – inhibitors of DAX1 repression of SF-1 activated StAR promoter; HEK293T StAR-luciferase reporter, SF-1/DAX-1 repression relief; inhibition, % at 6.8 µM; 370,000 tested, 1.1% active; AID 652010;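 active = inhibition above the mean over all tested compounds plus 3 SD, cut at about 3.6% in these data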;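 also: higher inhibition means more luminescence from relief of DAX-1 repression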
DAX1 conf – NR0B1 (human) inhibition, confirmation. shares compounds with DAX1 inh-2. HEK293T StAR-promoter luciferase reporter, SF-1/DAX-1 repression. inhibition, % at 6.8 µM. 2,400 tested, 87% active. AID 652134;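 active = inhibition above the average of every tested compound plus 3 SD, cut at about 3.8% in these data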;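 also: active compounds raise luminescence by relieving repression of the StAR reporter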
SF1 mutant ctr – counter-screen for DAX1 inhibitors: nonselective inhibitors with SF-1 AF2 mutant | 2,400 tested, 78% active | HEK293 StAR-luciferase, luminescence | inhibition, % at 6.8 µM | shares compounds with DAX1 inh-2;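 active = inhibition above the mean of all tested compounds plus 3 SD, cut at about 3% in these data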
LXRb hcDAF ctr – counter-screen for hcDAF-12 agonists: agonists of human LXR-beta. shares compounds with hcDAF12 agonist. HEK293 Gal4-LXR tk-luc reporter, luminescence, 24 h; normalized: DMSO 0%, positive control 100%. 3,400 tested, under 10 active. activation, % at 6.8 µM;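 active = mean percent activation of the reporter above a cutoff set as the average over tested compounds plus their standard deviation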
Target sequence (P55055 whole entry, looked up, the tested form may be a part): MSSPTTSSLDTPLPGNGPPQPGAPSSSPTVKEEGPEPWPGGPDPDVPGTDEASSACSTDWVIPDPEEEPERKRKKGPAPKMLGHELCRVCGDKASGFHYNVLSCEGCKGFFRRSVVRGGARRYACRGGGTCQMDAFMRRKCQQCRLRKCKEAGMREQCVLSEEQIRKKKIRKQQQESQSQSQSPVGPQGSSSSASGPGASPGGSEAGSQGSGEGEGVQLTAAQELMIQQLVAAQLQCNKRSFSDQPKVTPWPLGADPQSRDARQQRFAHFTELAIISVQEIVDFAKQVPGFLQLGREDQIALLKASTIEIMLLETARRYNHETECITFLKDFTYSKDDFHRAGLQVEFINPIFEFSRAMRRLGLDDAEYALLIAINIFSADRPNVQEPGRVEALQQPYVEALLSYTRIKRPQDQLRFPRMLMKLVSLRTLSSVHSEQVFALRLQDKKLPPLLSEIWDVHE
hcDAF12 ag – hcDAF-12 agonism, confirmation assay; 3,400 tested, 61% active; shares compounds with hcDAF12 agonist; activation, % at 6.8 µM; HEK293 hcDAF-12 lit1-tk-luc reporter, luminescence; % of Δ7-dafachronic acid response;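 active = mean activation across triplicate tests above the threshold derived from the earlier primary screen, cut at about 5.5% in these data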
Each line names hits and unclear results; the compound was inactive in the other large screens (follow-up assays come after a bar, where shown).

N#CCSc1ccc2nc(-c3ccccc3)cn2n1	hcDAF12 agonist 7.5, ssDAF-12 act 1.0, DAX1 inh-2 7.1 | DAX1 conf 5.8 | SF1 mutant ctr 4.7 | LXRb hcDAF ctr inactive | hcDAF12 ag 8.1
Cc1ccc(C(=O)Oc2oc(-c3ccco3)nc2C=Nc2ccc(Cl)cc2)cc1	hcDAF12 agonist 8.3, DAX1 inh-2 4.6 | DAX1 conf 7.9 | SF1 mutant ctr 4.7 | LXRb hcDAF ctr inactive | hcDAF12 ag inactive
Cn1ccsc1=NC(=O)c1cc(S(=O)(=O)N2CCOCC2)ccc1F	none
FC(F)(F)c1ccccc1Cn1ccc2ccc(-c3ccc4ccn(Cc5ccccc5C(F)(F)F)c4c3)cc21	none (no result: DAX1 inh-1)
CN(Cc1ccccc1)S(=O)(=O)c1cccc(C(=O)OCc2ccc(C(F)(F)F)cc2)c1	none (no result: DAX1 inh-1)
c1ccc(-c2csc(Nc3ccc4c(c3)OCCO4)n2)cc1	hcDAF12 agonist 15, hgDAF-12 ag 19, ssDAF-12 act 3.1, DAX1 inh-2 6.9 | DAX1 conf 20 | SF1 mutant ctr 7.0 | LXRb hcDAF ctr inactive | hcDAF12 ag 16
Cc1ccc(/C=N/Nc2ccc(Cl)c(C(=O)O)c2)s1	hcDAF12 agonist 19, hgDAF-12 ag 22, ssDAF-12 act 4.1, DAX1 inh-2 6.7 | DAX1 conf 12 | SF1 mutant ctr 9.1 | LXRb hcDAF ctr inactive | hcDAF12 ag 12
COc1ccc(-c2csc(-c3ccccc3)n2)c(OC)c1	DAX1 inh-1 4.6, hcDAF12 agonist 15.0, hgDAF-12 ag 21.5, ssDAF-12 act 2.4, DAX1 inh-2 8.9 | DAX1 conf 18.5 | SF1 mutant ctr 8.5 | LXRb hcDAF ctr inactive | hcDAF12 ag 10.6
C=CCN1C(=O)/C(=C/c2ccc(OC)cc2)S/C1=N/c1nccs1	none
O=C(Nc1ccccn1)c1sc2cccc(F)c2c1Cl	hcDAF12 agonist 14, hgDAF-12 ag 19, ssDAF-12 act 1.1, DAX1 inh-2 8.4 | DAX1 conf 8.5 | SF1 mutant ctr inactive | LXRb hcDAF ctr inactive | hcDAF12 ag 18
O=C1NC(c2ccc3c(c2)OCO3)c2c(-c3ccccc3)n[nH]c21 (configuration not stated)	none (no result: DAX1 inh-1)
Cc1ccc(S(=O)(=O)NNC(=O)c2cccnc2)cc1	none
O=C(NCCNC(=O)c1ccccc1)c1ccccc1	none
O=C(NC1CCCCN(Cc2ccc(Cl)cc2)C1=O)c1ccc2ccccc2c1 (configuration not stated)	none (no result: DAX1 inh-1)
COc1ccc(NC(=O)c2[nH]c(C)c(C(C)=O)c2C)cc1	hcDAF12 agonist 11, hgDAF-12 ag 11, ssDAF-12 act 1.7, DAX1 inh-2 4.7 | DAX1 conf 6.5 | SF1 mutant ctr 6.8 | LXRb hcDAF ctr inactive | hcDAF12 ag 10
CC(C)C[C@@H]1COc2cccc(F)c2S(=O)(=O)N1C	none (no result: DAX1 inh-1)
COC(=O)c1cc2c(c3c4cc(C)ccc4n(S(=O)(=O)c4ccc(OC)cc4)c13)C(=O)N(Cc1ccccc1OC)C2	none (no result: DAX1 inh-1)
O=C(N/N=C/c1sc(=O)[nH]c1-[n+]1ccc2ccccc2c1)c1ccccc1[O-]	hcDAF12 agonist 8.4, DAX1 inh-2 4.9 | DAX1 conf inactive | SF1 mutant ctr inactive | LXRb hcDAF ctr inactive | hcDAF12 ag inactive
COc1cc(NC(=O)C2CCCN(S(=O)(=O)c3ccc(C)c(C)c3)C2)cc(OC)c1 (configuration not stated)	none (no result: DAX1 inh-1)
COCc1[nH]nc2c1C(c1ccc(Br)cc1)N(c1ccc(OC)cc1)C2=O (configuration not stated)	none (no result: DAX1 inh-1)
COCCCn1c(=O)/c(=C/c2ccccc2OC(F)F)s/c1=C(\C#N)C(=O)NCCOC	none
COc1ccc(C(=O)NC(=O)Nc2cc(C)ccn2)cc1	hcDAF12 agonist 7.7, DAX1 inh-2 6.6 | DAX1 conf inactive | SF1 mutant ctr inactive | LXRb hcDAF ctr inactive | hcDAF12 ag inactive
CCOc1ccc2nc(N/C(N)=N/C(=S)Nc3ccc(C)c(C)c3)nc(C)c2c1	none
CC(=O)CC[C@H]1CC[C@]2(CCCN(S(=O)(=O)c3ccccc3)C2)O1	none (no result: DAX1 inh-1)
Cc1cccc(C2=NN(c3ccc(Br)cc3)[C@@H](C(=O)N3CCOC3=O)[C@@H]2c2ccccc2)c1	none (no result: hcDAF12 agonist, hgDAF-12 ag, ssDAF-12 act, DAX1 inh-2)
Cc1cc(C)nc(Nc2nc(-c3ccccc3)cs2)n1	hcDAF12 agonist 22, hgDAF-12 ag 18, ssDAF-12 act 5.0, DAX1 inh-2 4.5 | DAX1 conf 20 | SF1 mutant ctr 8.4 | LXRb hcDAF ctr inactive | hcDAF12 ag 37
COc1cccc(-c2nc3n(n2)CCc2ccccc2-3)c1	DAX1 inh-1 4.3, hcDAF12 agonist 17, hgDAF-12 ag 20, ssDAF-12 act 2.0, DAX1 inh-2 8.3 | DAX1 conf 7.5 | SF1 mutant ctr 4.1 | LXRb hcDAF ctr inactive | hcDAF12 ag 16
Cc1cccc(NC(=O)Nc2nc3ncccn3c2-c2ccc(F)cc2)c1	none (no result: DAX1 inh-1)
C(=Cc1nc2ccccc2o1)c1ccc2c(c1)OCO2	hcDAF12 agonist 8.1, hgDAF-12 ag 14.4, DAX1 inh-2 13.2 | DAX1 conf 6.3 | SF1 mutant ctr inactive | LXRb hcDAF ctr inactive | hcDAF12 ag 8.9
CC(C)c1ccc(-n2cnn(-c3ncccc3[N+](=O)[O-])c2=O)cc1	hcDAF12 agonist 22, hgDAF-12 ag 22, ssDAF-12 act 2.4, DAX1 inh-2 6.8 | DAX1 conf 20 | SF1 mutant ctr 10 | LXRb hcDAF ctr inactive | hcDAF12 ag 14
Cc1ccn2c(CC(C)(C)C)c(-c3ccc(F)cc3)nc2c1	hcDAF12 agonist 6.7, DAX1 inh-2 5.6 | DAX1 conf 8.8 | SF1 mutant ctr 6.6 | LXRb hcDAF ctr inactive | hcDAF12 ag inactive
Cc1cc(C(=O)Nc2ccccc2)c2ccccc2n1	none
CC(C)C[C@H](NC(=O)C1CC1)C(=O)N1CCC[C@H]1C(=O)NCc1ccccc1	none (no result: DAX1 inh-1)
Cc1ccc(NC(=O)c2sc3ccccc3c2Cl)nc1	hcDAF12 agonist 10, hgDAF-12 ag 20, DAX1 inh-2 5.1 | DAX1 conf 11 | SF1 mutant ctr 3.1 | LXRb hcDAF ctr inactive | hcDAF12 ag 18
c1ccc(-c2cc3nc(NCc4cccs4)ccn3n2)cc1	hcDAF12 agonist 10.1, hgDAF-12 ag 12.2, DAX1 inh-2 7.8 (no result: DAX1 inh-1) | DAX1 conf 16.1 | SF1 mutant ctr 8.1 | LXRb hcDAF ctr inactive | hcDAF12 ag 6.6
